Some test systems named below: HCT-15 colon; HT29 colon; SNB-75 CNS; SNB-19 CNS; U251 CNS; PC-3 prostate; SK-MEL-5 melanoma; UACC-62 melanoma; SK-MEL-28 melanoma; LOX IMVI melanoma.
Common to all, as to assay: NCI-60 one-dose screen, 48 h (100 = growth as untreated, 0 = no growth, -100 = all killed)
Conditions in all cases: 10 µM unless noted

Growth data for 15 compounds are collected here from PubChem BioAssay (NCI).

This is part of a sample that, as a whole, favours compounds with a hit. Of some 83,000 tested, about 20% had one in any assay.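 Compound tested at a single concentration for 48 hours in 96-well plates; a percent growth value below 10 was scored as active.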 A number with no mark means an inactive call. Activity calls are given as the source filed them.

For the compound `COC(=O)c1ccc(C)cc1`, the growth was 105% with HCT-15 colon; 98.6% in the assay with HT29 colon; 89.2% in the assay on SNB-75 CNS; 115% with SNB-19 CNS; 94.9% in the assay with U251 CNS; 97.5% in the assay with PC-3 prostate. For the same compound, the figures for the growth in the assay on SK-MEL-5 melanoma, in the assay with UACC-62 melanoma and in the assay on SK-MEL-28 melanoma were 103%, 106% and 113%, respectively.

For the compound `CCOC(=O)c1cc(/C(=N\O)c2cc(OC)c(OC)c(OC)c2)n2cc(C)cc(C)c12`, the growth with HCT-15 colon was 17.9%; in the assay with HT29 colon, 6.89% (active); in the assay with SNB-75 CNS, 25.1%; with SNB-19 CNS, 40.5%; with U251 CNS, 12.6%; in the assay on PC-3 prostate, 41%. The growth was 12.1% in the assay on SK-MEL-5 melanoma, 19.8% in the assay on UACC-62 melanoma and 56.1% with SK-MEL-28 melanoma.

`Nc1c(C(=O)Nc2ccccc2)sc2nc3c(cc12)CCCCC3`: the growth was 20.1% with HCT-15 colon; -15.5% (active) with HT29 colon; -6.57% (active) in the assay on SNB-75 CNS; 22.1% with SNB-19 CNS; 13.8% in the assay with U251 CNS; 9.02% (active) in the assay with PC-3 prostate. Moreover, the growth in the assay with SK-MEL-5 melanoma is 11.3%; with UACC-62 melanoma, 5.45% (active); with SK-MEL-28 melanoma, 36.6%.

For the compound `C/C(=N\NC(=O)CC#N)c1cc2cc(Cl)ccc2o1`, the growth with HCT-15 colon is 94.7%; with HT29 colon, 97.2%; in the assay with SNB-75 CNS, 91%; in the assay with SNB-19 CNS, 77.9%; with U251 CNS it was 89.3%; in the assay with PC-3 prostate, 92.4%. The values for the growth in the assay on SK-MEL-5 melanoma, in the assay with UACC-62 melanoma and in the assay on SK-MEL-28 melanoma were 84.2%, 91% and 110%, respectively.

In the case of `CCC1CCc2nc3sc(C(=O)Nc4ccccc4F)c(N)c3cc2C1` (configuration not stated), the growth with HCT-15 colon was 35.3%; in the assay on HT29 colon, 39.5%; in the assay with SNB-75 CNS, 66.1%; in the assay with SNB-19 CNS, 76%; with U251 CNS, 65.5%; with PC-3 prostate it was 67.3%. In addition, the figures for the growth in the assay on SK-MEL-5 melanoma, in the assay on UACC-62 melanoma and in the assay on SK-MEL-28 melanoma were 40.2%, 47.9% and 59.9%, respectively.

Take `COc1ccc([N+](=O)[O-])c(/C=C/C(=O)c2ccccn2)c1`: the growth in the assay on HCT-15 colon was 57.5%; in the assay on HT29 colon it was 58.8%; with SNB-75 CNS, 67.2%; in the assay on SNB-19 CNS it was 97.6%; with U251 CNS it was 42.2%; with PC-3 prostate, 82.1%. In addition, the results for the growth in the assay on UACC-62 melanoma, in the assay on LOX IMVI melanoma and with SK-MEL-28 melanoma were 94.7%, 41% and 100%, respectively.

For `Cc1ccc(Nc2ncnc3c2sc2ncccc23)cc1`, the growth is 99.2% in the assay with HCT-15 colon; 114% in the assay with HT29 colon; 82.8% with SNB-75 CNS; 103% in the assay with SNB-19 CNS; 101% with U251 CNS; 103% with PC-3 prostate. For the same compound, the growth in the assay on SK-MEL-5 melanoma is 97%; with UACC-62 melanoma it was 103%; in the assay with LOX IMVI melanoma it was 100%; in the assay with SK-MEL-28 melanoma, 104%.

`O=S(=O)(NCCCNc1cc(-c2cn(-c3ccccc3)nc2-c2cccc(O)c2)ccn1)c1ccc(Cl)cc1`: the growth in the assay with HCT-15 colon is -5.43% (active); in the assay with HT29 colon, -32.7% (active); in the assay with SNB-75 CNS, 20.3%; in the assay on SNB-19 CNS, 43.8%; in the assay on U251 CNS, 13.8%; in the assay on PC-3 prostate, 1.79% (active). Besides, the results for the growth in the assay with SK-MEL-5 melanoma, with UACC-62 melanoma and in the assay on SK-MEL-28 melanoma were -19.5% (active), 17.1% and -27.5% (active), respectively.

For `N#Cc1ccc(NC(=O)c2ccc3cccnc3c2O)cc1`, the growth in the assay on HCT-15 colon was 31.4%; in the assay with HT29 colon it was 30.7%; in the assay with SNB-75 CNS it was 43.8%; in the assay with SNB-19 CNS, 23.6%; with U251 CNS it was 14.6%; in the assay on PC-3 prostate, 45.9%. Also, the growth with SK-MEL-5 melanoma is 14.4%; with UACC-62 melanoma, 9.43% (active); in the assay on SK-MEL-28 melanoma, 34.5%.

`COc1cc2c3c(c(=O)oc2cc1OS(=O)(=O)c1ccc(C(F)(F)F)cc1)CCCCC3`: the growth was 79.2% in the assay on HCT-15 colon; 78.8% with HT29 colon; 8.09% (active) in the assay on SNB-75 CNS; 76.7% with SNB-19 CNS; 82.1% with U251 CNS; 68.1% in the assay on PC-3 prostate. Besides, the growth was 69.5% in the assay on SK-MEL-5 melanoma, 68.1% in the assay with UACC-62 melanoma and 76.3% in the assay with SK-MEL-28 melanoma.

With `O=c1oc2c([nH]c3ccc4ccccc4c32)c2ccccc12`, the growth is 105% with HCT-15 colon; 111% with HT29 colon; 126% in the assay with SNB-75 CNS; 108% in the assay on SNB-19 CNS; 100% in the assay with U251 CNS; 97.7% in the assay with PC-3 prostate. The growth in the assay on SK-MEL-5 melanoma was 85.5%; in the assay on UACC-62 melanoma, 93.8%; in the assay with SK-MEL-28 melanoma, 134%.

Take `CCNC(=O)C1CCCN1C(=O)C(CCCN=C(N)N)NC(=O)C(CC(C)C)NC(=O)C(CC(C)C)NC(=O)C(Cc1ccc(O)cc1)NC(=O)C(CO)NC(=O)C(Cc1c[nH]c2ccccc12)NC(=O)C(Cc1cnc[nH]1)NC(=O)C1CCC(=O)N1` (configuration not stated): the growth is 102% with HCT-15 colon; 97.4% in the assay on HT29 colon; 90.3% in the assay with SNB-75 CNS; 102% in the assay on SNB-19 CNS; 94.8% in the assay with U251 CNS; 81.8% with PC-3 prostate. Further, the growth in the assay on SK-MEL-5 melanoma was 95%; with UACC-62 melanoma, 110%; in the assay with SK-MEL-28 melanoma it was 168%.

Take `OCc1c(-c2ccccc2)nc2sccn12`: the growth in the assay on HCT-15 colon was 97.2%; in the assay with HT29 colon, 109%; in the assay on SNB-75 CNS, 122%; in the assay on SNB-19 CNS, 85.5%; in the assay with U251 CNS, 95.6%; with PC-3 prostate, 95.7%. The growth in the assay on SK-MEL-5 melanoma was 80.2%; in the assay on UACC-62 melanoma, 101%; in the assay on SK-MEL-28 melanoma, 122%.

`COc1ccc(/C=C/C(=O)OCC(=O)NNC(=O)c2ccccc2)cc1OC`: the growth in the assay on HCT-15 colon was 108%; with HT29 colon it was 105%; in the assay on SNB-75 CNS, 78.2%; with SNB-19 CNS, 111%; with U251 CNS, 97%; in the assay on PC-3 prostate, 97.3%. Moreover, the growth in the assay on SK-MEL-5 melanoma is 97.8%; in the assay on UACC-62 melanoma, 98.4%; with SK-MEL-28 melanoma it was 125%.

Consider `CC(C)[C@H](CO)Nc1nc(Nc2ccc(C(=O)NCCNS(=O)(=O)c3cccc4c(N(C)C)cccc34)c(Cl)c2)c2ncn(C(C)C)c2n1`, for which the growth in the assay on HCT-15 colon was 51.9%; in the assay with HT29 colon, 9.2% (active); with SNB-75 CNS it was 10.6%; in the assay with SNB-19 CNS, 24.6%; in the assay on U251 CNS it was 1.44% (active); in the assay with PC-3 prostate, 17%. Besides, the growth in the assay on SK-MEL-5 melanoma is 12.1%; with UACC-62 melanoma it was 22.2%; in the assay on LOX IMVI melanoma, -3.44% (active); with SK-MEL-28 melanoma, 15.7%.
